The values below come from PubChem BioAssay.

The structures appear in SMILES notation. Inconclusive results are not listed. Activity calls are given as the source filed them.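 How the source made its calls, unless noted: active means viability at or below 10% of carrier control in both of two separate runs; inconclusive means viability at or below 10% in only one of the two runs; inactive means the rest.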

The nature of experiment [1]: Her2 expression decrease, cell viability multiplex – SKBR3 breast tumor cells, AlphaScreen, ATP viability, primary screen (AID 461;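 active means Her2 level under about 52% in both replicate screens, with viability over 70% of control, limit read from the data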;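 on Her2 level: lower value means less Her2 protein in the cells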;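 on viability: percent of carrier control wells set as 100% viability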). The conditions noted are these: SKBR3 Her2 protein level, 18-24 h, measured here: SKBR3 viability, ATP luminescence, at 10 µM. In general terms: Bead proximity is the source of the signal in Alpha formats.
In experiment [2] the target is Receptor tyrosine-protein kinase erbB-2 (Homo sapiens) (UniProt P04626). The experiment is described as above. The conditions noted are these: 18-24 h, at 10 µM, stronger effect = lower value.
The nature of experiment [3]: reduced viability of SK-BR-3 breast cancer cells – cell-based, 24 h, human, pilot screen (AID 572).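 Further: compound exposure lasted between 18 and 24 h rather than exactly 24 h; 100% = carrier-treated control wells.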 The conditions noted are these: SK-BR-3 viability, CellTiter-Glo luminescence, at 10 µM, stronger effect = lower value.
Experiment [4] in a line: HUVEC growth inhibition – cell-based, human, primary screen (AID 575;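 active means viability at or below 30% in both replicate assays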;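 further: 100% = median of untreated cell wells with 0.1% DMSO on each plate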). As to conditions: HUVEC proliferation, CellTiter-Glo luminescence, 72 h; at 10 µM; stronger effect = lower value. In general terms: In ATP-based viability assays light output follows the ATP content of the culture.
Experiment [5] is described as follows: H69AR cell proliferation blockers – human, duplicate replicates, primary screen (AID 580;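 active means viability at or under a set limit in both replicates, limit being median viability minus 3 SD, cut at about 48% in these data, passing the limit was not always enough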;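 further: 100% = mean luminescence of untreated wells and 0% = no signal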). As to conditions: H69AR lung tumor cells viability, ATP luminescence, 72 h; at 10 µM; stronger effect = lower value.
Experiment [6] is described as follows: MRP1 drug-resistance reversers in H69AR cells – cell-based, doxorubicin co-treatment, pilot screen (AID 601;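 active means viability loss from added drug above about 55%, and viability with drug at most 40%, in both replicates, limit read from the data, passing the limit was not always enough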). As to conditions: CellTiter-Glo, 72 h, at 10 µM; for differential viability (reversal): stronger effect = higher value.
Experiment [7] is described as follows: doxorubicin toxicity protection in MRP-1 cells – H69AR cells, CellTiter-Glo, duplicate, MRP-1 activator project, pilot screen (AID 807;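 active means viability increase at or above a cutoff of the median across tested compounds plus 3 SD, cut at about 8.5% in these data, passing the limit was not always enough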;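 further: compound pretreatment 18-22 h then 72 h combined with doxorubicin; 0% = doxorubicin alone and 100% = vehicle without doxorubicin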). As to conditions: H69AR viability with doxorubicin, CellTiter-Glo luminescence; at 10 µM; stronger effect = higher value.
A short description of experiment [8]: viability of HCT116 without oncogenic beta-catenin – human colon tumor cells, pilot screen (AID 823;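 active means cell viability at or below a set limit in both duplicate runs, the limit being the all-compound median minus 4 SD, cut at about 23% in these data, passing the limit was not always enough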;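 further: 0% = wells killed by 20 µM Hyamine and 100% = untreated DMSO cell wells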). As to conditions: HCT116 beta-catenin knockout viability, CellTiter-Glo, 60 h; at 10 µM; stronger effect = lower value.
The nature of experiment [9]: viability of PTEN-null HCT116 cells – cell-based, HCT116 clonal line, CellTiter-Glo, pilot screen (AID 824;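 active means viability at or below 27.92% in each of two runs, the all-compound median minus 4 SD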;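 further: 0% = 20 µM Hyamine control and 100% = vehicle cell control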). As to conditions: HCT116 PTEN-deleted viability, 60 h, at 10 µM, stronger effect = lower value.
A short description of experiment [10]: RAM pathway blockade in budding yeast – dse1pr::URA3 reporter, 5-FOA selection, pilot screen (AID 869;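 active means inhibition over a set limit, the all-compound mean plus 3 SD, in both replicate runs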;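 further: 0% = DMSO wells with no growth and 100% = 10 µM 1-NA-PP1 with full growth; RAM network block rescues cells from 5-FOA so hits raise OD615 growth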). As to conditions: S. cerevisiae dse1pr::URA3 5-FOA growth, OD615, 2 d; at 10 µM; stronger effect = higher value; strain carries analog-sensitive mutant Cbk1 kinase.
Experiment [11] in a line: RAM signaling pathway blockade in yeast – S. cerevisiae, Pdr1DBD-CYC8 efflux-inhibited sensitized strain, primary screen (AID 1298;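 active means RAM network inhibition above 8.4% in each of two replicates, 3 SD over the compound average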;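 further: 0% = DMSO untreated cells without growth and 100% = 10 µM 1-NA-PP1 full growth; higher means more yeast growth rescued from 5-FOA killing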). As to conditions: S. cerevisiae cbk1-as DSE1-URA3 strain, 5-FOA growth OD615, 2 d; at 50 µM; stronger effect = higher value.
The mark [12] stands for this setting: H69AR cells + 2 uM doxorubicin, measured here: viability with 2 uM doxorubicin, stronger effect = lower value.
[13] abbreviates: H69AR cells, compound alone cytotoxicity.

Chain of Receptor tyrosine-protein kinase erbB-2 (Homo sapiens) (P04626 whole entry, looked up): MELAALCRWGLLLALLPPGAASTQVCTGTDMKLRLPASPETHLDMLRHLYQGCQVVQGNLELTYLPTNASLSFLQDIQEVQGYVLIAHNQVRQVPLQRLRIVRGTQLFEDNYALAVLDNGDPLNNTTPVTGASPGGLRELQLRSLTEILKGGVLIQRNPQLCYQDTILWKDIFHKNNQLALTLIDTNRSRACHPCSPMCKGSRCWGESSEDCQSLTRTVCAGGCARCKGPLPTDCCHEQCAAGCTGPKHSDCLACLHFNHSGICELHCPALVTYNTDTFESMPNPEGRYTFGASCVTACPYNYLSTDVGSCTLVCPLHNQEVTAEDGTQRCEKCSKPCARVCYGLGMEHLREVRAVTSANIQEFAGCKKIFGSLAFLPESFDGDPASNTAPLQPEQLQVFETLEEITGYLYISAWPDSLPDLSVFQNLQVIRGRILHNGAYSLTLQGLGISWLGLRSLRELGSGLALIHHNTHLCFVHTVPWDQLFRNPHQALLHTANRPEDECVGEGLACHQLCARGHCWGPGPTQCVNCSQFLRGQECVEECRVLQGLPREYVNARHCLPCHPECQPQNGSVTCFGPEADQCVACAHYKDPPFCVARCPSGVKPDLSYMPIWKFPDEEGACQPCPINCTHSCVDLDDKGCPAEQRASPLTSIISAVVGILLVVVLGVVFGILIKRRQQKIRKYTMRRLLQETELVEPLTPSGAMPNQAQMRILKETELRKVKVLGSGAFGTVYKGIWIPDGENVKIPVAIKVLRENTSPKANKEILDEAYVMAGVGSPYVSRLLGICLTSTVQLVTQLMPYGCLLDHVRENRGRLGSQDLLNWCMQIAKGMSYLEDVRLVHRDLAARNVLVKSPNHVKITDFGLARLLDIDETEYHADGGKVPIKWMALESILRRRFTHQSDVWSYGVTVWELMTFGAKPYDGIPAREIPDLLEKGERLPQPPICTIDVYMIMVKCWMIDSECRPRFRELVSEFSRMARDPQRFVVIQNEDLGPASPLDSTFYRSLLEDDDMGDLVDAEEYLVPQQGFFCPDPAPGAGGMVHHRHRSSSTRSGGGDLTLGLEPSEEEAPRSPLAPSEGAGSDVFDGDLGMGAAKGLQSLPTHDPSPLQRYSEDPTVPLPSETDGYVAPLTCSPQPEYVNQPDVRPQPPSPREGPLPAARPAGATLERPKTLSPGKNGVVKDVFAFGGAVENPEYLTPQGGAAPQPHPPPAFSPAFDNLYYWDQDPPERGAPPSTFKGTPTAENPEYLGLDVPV

The term viability denotes a read-out of living cells in per cent, often relative to untreated cells. On to `C[C@]12CC[C@@H]3c4ccc(OS(=O)(=O)O)cc4CC[C@H]3[C@@H]1CCC2=O`, for which the viability in experiment [1] was 87%; in experiment [3] it was 87% (inactive); in experiment [4], 99.6% (inactive). The Her2 level in experiment [2] was 108% (inactive).
As to `O=C1N[C@@H](Cc2cnc[nH]2)C(=O)N2CCC[C@@H]12`, the viability in experiment [1] was 113%; in experiment [3] it was 113% (inactive); in experiment [4], 94.9% (inactive); in [5], 87.1% (inactive); in experiment [6] (setting [12]) it was 89.3%; in [6] (setting [13]), 87.1%. Moreover, in experiment [2], the Her2 level was 97% (inactive). For the same compound, the differential viability (reversal) in experiment [6] (H69AR cells + 2 uM doxorubicin) is -2.25% (inactive).
On to `CCC(=O)O[C@]1(C(=O)CCl)[C@@H](C)C[C@H]2[C@@H]3CCC4=CC(=O)C=C[C@]4(C)[C@@]3(F)[C@@H](O)C[C@@]21C`, for which the viability in experiment [1] was 122%; in experiment [3], 122% (inactive); in [4] it was 84.9% (inactive); in [5], 87.3% (inactive); in [6] (setting [12]) it was 101%; in [6] (setting [13]), 87.3%. In experiment [2], the Her2 level is 86.5% (inactive). Besides, in experiment [6] (H69AR cells + 2 uM doxorubicin), the differential viability (reversal) is -13.3% (inactive).
In the case of `CC(=O)OCC(=O)[C@@]1(O)CC[C@H]2[C@@H]3CCC4=CC(=O)C=C[C@]4(C)[C@@]3(Cl)[C@@H](Cl)C[C@@]21C`, the viability in experiment [1] is 114%; in [3] it was 114% (inactive); in experiment [4], 98.5% (inactive); in experiment [5], 97.4% (inactive); in [6] (setting [12]), 110%; in [6] (setting [13]), 97.4%. The Her2 level in [2] is 116% (inactive). The differential viability (reversal) in experiment [6] (H69AR cells + 2 uM doxorubicin) was -13% (inactive).
On to `CCC(NC(C)C)C(O)c1ccc(O)c(O)c1` (stereo not given), for which the viability in experiment [1] is 87.5%; in experiment [3] it was 87.5% (inactive); in [4] it was 105% (inactive); in experiment [5] it was 85% (inactive); in experiment [6] (setting [12]), 91.5%; in [6] (setting [13]), 85%. In addition, the Her2 level in experiment [2] was 88% (inactive). Besides, the differential viability (reversal) in [6] (H69AR cells + 2 uM doxorubicin) was -6.46% (inactive).
Consider `CC(C)C[C@H](NC(=O)[C@@H]1O[C@H]1C(=O)O)C(=O)NCCCCN=C(N)N`, for which the viability in [1] was 100%; in [3] it was 100% (inactive); in [4], 86% (inactive); in [5], 100% (inactive); in [6] (setting [12]) it was 103%; in experiment [6] (setting [13]) it was 100%. In [2], the Her2 level is 104% (inactive). Besides, the differential viability (reversal) in experiment [6] (H69AR cells + 2 uM doxorubicin) was -2.29% (inactive).
`Cc1ncc([N+](=O)[O-])n1CC(O)CCl` (stereo not given): the viability in experiment [1] is 99.5%; in [3], 99.5% (inactive); in experiment [4], 108% (inactive); in [5], 104% (inactive); in [6] (setting [12]), 104%; in experiment [6] (setting [13]), 104%. Further, the Her2 level in [2] was 106% (inactive). In addition, the differential viability (reversal) in [6] (H69AR cells + 2 uM doxorubicin) is 0.25% (inactive).
Consider `O=c1n(CCCN2CCN(c3cccc(Cl)c3)CC2)nc2ccccn12`, for which the viability is 81% in [1]; 81% (inactive) in experiment [3]; 99.2% (inactive) in experiment [4]; 87.3% (inactive) in experiment [5]; 94.3% in experiment [6] (setting [12]); 87.3% in [6] (setting [13]). In addition, in [2], the Her2 level is 93% (inactive). The differential viability (reversal) in experiment [6] (H69AR cells + 2 uM doxorubicin) is -7.03% (inactive).
With `CC(=O)[C@@]1(O)CC[C@H]2[C@@H]3CCC4=CC(=O)CC[C@]4(C)[C@H]3[C@@H](O)C[C@@]21C`, the viability in experiment [1] was 97%; in experiment [3] it was 97% (inactive); in experiment [4], 94.8% (inactive); in experiment [5] it was 99.5% (inactive); in experiment [6] (setting [12]), 99.2%; in experiment [6] (setting [13]), 99.5%. For the same compound, the Her2 level in experiment [2] is 104% (inactive). For the same compound, in experiment [6] (H69AR cells + 2 uM doxorubicin), the differential viability (reversal) was 0.36% (inactive).
By inhibition is commonly meant the drop in the measured response relative to a control, in per cent. Regarding `COc1ccc(-c2n[nH]c(C(F)(F)F)c2-c2cc3ccccc3o2)c(O)c1`, the viability increase in experiment [7] is -7.49% (inactive). Further, the figures for the viability in [8] and in [9] were 59.5% (inactive) and 55% (inactive), respectively. Further, the inhibition in [10] was -1.46% (inactive). Moreover, the RAM network inhibition in experiment [11] was -1.35% (inactive).
The like results for `COC(=O)CSCc1nc2ccccc2[nH]c1=O` were, in that order, -2.15% (inactive), 101% (inactive), 94.8% (inactive), 0.08% (inactive) and 1.09% (inactive).
The like results for `CCCOc1ccc(C(=O)Nc2cc(-c3nn4c(C)nnc4s3)ccc2C)cc1` were, in that order, -3.69% (inactive), 101% (inactive), 92.9% (inactive), 1.7% (inactive) and 3.75% (inactive).
Turning to `c1cn2cc(-c3ccc4c(c3)OCO4)nc2s1`, the viability increase in [7] was 1.35% (inactive). Moreover, the viability in experiment [8] is 99.7% (inactive); in experiment [9] it was 90.7% (inactive). For the same compound, the inhibition in experiment [10] is 1.96% (inactive). In addition, the RAM network inhibition in experiment [11] was 0.64% (inactive).
As to `CN(C(=O)C(Cl)Cl)c1ccc(OC(=O)c2ccco2)cc1`, the viability in experiment [1] was 130%; in experiment [3], 130% (inactive); in experiment [4], 86.3% (inactive); in experiment [5], 96.6% (inactive); in experiment [6] (setting [12]) it was 91.5%; in experiment [6] (setting [13]), 96.6%. Besides, the Her2 level in [2] was 88% (inactive). The differential viability (reversal) in [6] (H69AR cells + 2 uM doxorubicin) was 5.13% (inactive).
Turning to `O=C(c1cc(-c2ccccc2O)on1)N1CCc2ccccc2C1`, the viability increase in [7] is -0.83% (inactive). The values for the viability in [8] and in [9] were 97.9% (inactive) and 90.5% (inactive), respectively. In [10], the inhibition is 0.485% (inactive). In addition, the RAM network inhibition in [11] is 7.78% (inactive).
Regarding `C[C@H]1C[C@H]2[C@@H]3CCC4=CC(=O)C=C[C@]4(C)[C@@]3(Cl)[C@@H](O)C[C@]2(C)[C@@]1(O)C(=O)CO`, the viability was 110% in [1]; 110% (inactive) in [3]; 91.4% (inactive) in [4]; 97.5% (inactive) in experiment [5]; 103% in [6] (setting [12]); 97.5% in [6] (setting [13]). Also, the Her2 level in experiment [2] was 112% (inactive). The differential viability (reversal) in experiment [6] (H69AR cells + 2 uM doxorubicin) was -5.3% (inactive).
On to `S=C(N=Nc1ccccc1)NNc1ccccc1`, for which the viability in experiment [1] is 118%; in experiment [3], 118% (inactive); in experiment [4] it was 80% (inactive); in [5] it was 81.4% (inactive); in [6] (setting [12]), 88%; in experiment [6] (setting [13]), 81.4%. Moreover, in [2], the Her2 level is 90% (inactive). Also, the differential viability (reversal) in [6] (H69AR cells + 2 uM doxorubicin) is -6.66% (inactive).
Regarding `C[C@]12CC[C@@H]3c4ccc(O[C@@H]5O[C@H](C(=O)O)[C@@H](O)[C@H](O)[C@H]5O)cc4CC[C@H]3[C@@H]1C[C@@H](O)[C@@H]2O`, the viability in experiment [1] is 102%; in experiment [3], 102% (inactive); in [4], 89.5% (inactive); in experiment [5], 102% (inactive); in experiment [6] (setting [12]) it was 84.8%; in experiment [6] (setting [13]), 102%. The Her2 level in experiment [2] is 92.5% (inactive). The differential viability (reversal) in experiment [6] (H69AR cells + 2 uM doxorubicin) is 17.1% (inactive).
